Assay results reported in PubChem BioAssay AID504819 (NMMLSC, 2011).
The list shows a part of the results. Unmarked numbers belong to inactive results.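 The calls were made as follows: active = compounds quenching the bead-bound labeled aptamer, with fluorescence dropping by more than 37 kMESF over the dose range; inactive = the rest.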

Assay: aptamer fluorescence quenchers on streptavidin beads – biochemical, flow cytometry, cherry pick 2, artefact control for GRK2 aptamer inhibitor project, dose response (AID 504819)
Conditions: FAM-RNA aptamer fluorescence quenching, active compounds read high

Row | SMILES | change in fluorescence (kMESF span)
1 | COc1ccc(Cl)cc1NC(=O)CCS(=O)(=O)c1ccc(Br)cc1 | 1.4 kMESF
2 | O=C(CCS(=O)(=O)c1ccc(Br)cc1)NCCc1ccc(Cl)cc1 | 2.5 kMESF
